Screening results: PubChem BioAssay, National Center for Advancing Translational Sciences (NCATS)
BLM inh: inhibitors of human Bloom syndrome helicase BLM. P54132. recombinant BLM DNA unwinding, fluorescence dequenching. Potency, µM (series often up to 56.1 µM), hits mostly inhibitors. 0.2% of 350,000 active; further: nearly all actives have a fitted effect of over 35% in size
RGS12 GoLoco inh: blocks human Gai1 binding to RGS12 GoLoco peptide, red readout | 0.44% of 230,000 active | Potency, µM (series often up to 61.6 µM), usual class: inhibitors | Gai1:RGS12 GoLoco peptide FP, rhodamine, 10 min | AID 880; active means well fitted inhibition curve with a large enough effect, not every such curve was filed as active; inactive means no such curve, though single readings can be large or run the other way; further: nearly all actives have a fitted effect of over 30% in size
KDM4E inh: inhibitors of human JMJD2E histone demethylase. B2RXH2. JMJD2E catalytic domain, FDH-coupled NADH fluorescence (FDH is formaldehyde dehydrogenase). Potency, µM (titrated, usually from 57.1 µM), usual class: inhibitors. 1.6% of 230,000 active. AID 2147; active means well fitted inhibition curve with a large enough effect, not every such curve was filed as active; inconclusive means small, poorly fitted or top-dose-only effect, or another doubt; inactive means no such curve, though single readings can be large or run the other way; further: nearly all actives have a fitted effect of over 50% in size
APE1 inh: APE1 (human) endonuclease inhibition. AID 2517. recombinant APE1, TAMRA/BHQ-2 abasic DNA cleavage fluorescence. P27695. 0.35% of 350,000 active. Potency, µM (top dose mostly 65.8 µM), usual class: inhibitors; further: nearly all actives have a fitted effect of over 55% in size
Target sequence (P27695 whole entry, looked up): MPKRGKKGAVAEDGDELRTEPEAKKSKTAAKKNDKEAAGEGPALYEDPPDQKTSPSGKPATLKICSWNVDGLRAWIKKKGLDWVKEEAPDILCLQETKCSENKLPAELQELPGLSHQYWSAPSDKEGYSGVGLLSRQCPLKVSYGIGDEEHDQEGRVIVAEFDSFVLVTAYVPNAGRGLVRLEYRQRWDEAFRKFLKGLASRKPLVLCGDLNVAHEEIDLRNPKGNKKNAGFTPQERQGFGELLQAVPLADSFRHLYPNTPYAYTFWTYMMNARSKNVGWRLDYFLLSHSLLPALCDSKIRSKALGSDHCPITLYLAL
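Kinetic fluorescence read (525 ex/598 em nm, three reads 60 s apart) of AP-site incision; signal = third minus first read. Enzyme 0.75 nM, dual-labelled THF duplex 50 nM, compound preincubation 15 min RT.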
RECQ1 helicase: blocks DNA unwinding by human RECQ1; P46063; RECQ1 DNA unwinding, red fluorescence kinetic read; Potency, µM (doses to about 57.3 µM), usual class: inhibitors; 0.54% of 240,000 active; AID 2549; further: nearly all actives have a fitted effect of over 30% in size
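50 nM RECQ1T1 preincubated 15 min with compound in Tris pH 8.0 buffer with MgCl2, DTT, Tween-20 and 2.5 ug/ml poly(dI-dC); started with 200 nM TAMRA/BHQ-2 forked duplex and 2 mM ATP. Unwinding read as fluorescence (525/598 nm), two reads 2 h apart.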
L3MBTL1 block: blocks human L3MBTL1 | AlphaScreen L3MBTL1–H3K9me1 peptide binding | Potency, µM (series often up to 57.1 µM), hits mostly inhibitors | 0.66% of 230,000 active | AID 485360; further: nearly all actives have a fitted effect of over 60% in size
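L3MBTL1 (50 nM) pre-complexed 30 min with biotinylated H3(1-15)K9me1 peptide (75 nM), then compounds added for 30 min at room temperature; AlphaScreen streptavidin donor/nickel chelate acceptor beads (10 ug/mL final) read after 30 min dark incubation.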
Hits are given with their value; - = inactive; ? = inconclusive; . = not tested or not shown; ! = a repeat was not active; [ ] = another dose, or the depositor's remark. The full list was thinned out, with hits kept by preference. Unless noted, the call rests on the fitted dose curve; in most records, active means well fitted curve in the direction sought with a large enough effect; inconclusive means small, poorly fitted or top-dose-only effect, or another doubt; inactive means no such curve, though single readings can be large; an effect the other way counts as inactive or inconclusive.

SMILES	BLM inh	RGS12 GoLoco inh	KDM4E inh	APE1 inh	RECQ1 helicase	L3MBTL1 block
O=C(NNc1nc(=O)c2cccnc2s1)c1ccccc1O	-	-	14µM	-	-	.
N#C/C(=C\c1cc(Br)c(O)c(Br)c1)c1nc2ccccc2c(=O)[nH]1	12.6µM	.	.	.	.	.
N#Cc1ccc(Nc2nn3c(=O)c4ccccc4nc3s2)cc1	.	.	.	-	.	.
Nc1nc2c(s1)CCc1c-2cnn1-c1ccccc1	-	-	?	-	?	32µM
CCCn1c(N)c(N2CCCCC2)c(=O)n(CC(=O)Nc2ccc(C(C)=O)cc2)c1=O	.	.	.	-	.	-
CC(=O)Nc1ccc(/C=N/NC(=O)c2cc(-c3ccco3)nc3ccccc23)cc1	-	-	?	-	-	-
Cn1nnnc1SCC(=O)N1N=C(c2ccc(Cl)cc2)CC1c1ccco1 (stereo not drawn)	.	.	.	-	.	-
COc1ccc(C2NC(c3ccc(OC)cc3)C(C)C(=O)C2C)cc1 (stereo not drawn)	-	.	.	-	.	.
COc1ccccc1NC(=O)C(=N\O)/C(C)=N/O	-	-	-	22µM	-	-
COc1ccc(Nc2nc(N)nc(CSc3nc4cc(OC)ccc4s3)n2)cc1	-	.	.	.	.	.
N#CCC(=O)NN	-	.	.	.	.	.
Cc1cccc(OCC(=O)NCC(=O)N/N=C/c2ccccc2)c1	-	.	.	-	.	.
CCCOc1ccc(CN(C(=O)c2cc(=O)c3ccc(C)cc3o2)C2CCS(=O)(=O)C2)cc1 (stereo not drawn)	-	.	.	.	.	.
NC(=O)c1ccc(-n2nnnc2SCC(=O)Nc2ccccc2)cc1	-	.	.	-	.	-
c1cnc2c(c1)ccc1cccnc12	-	-[14.2 µM]	25.1µM	-	-	3.16µM
CC1(C)c2ccccc2N2CC(=O)N(CC(N)=O)C21C (stereo not drawn)	-	-	-	?	31.6µM	.
O=C(Oc1ccc(Cl)c2cccnc12)c1cccc([N+](=O)[O-])c1	-	-	?	-	-	?
O=C(Oc1c(Cl)cc(Cl)c2cccnc12)c1cccc([N+](=O)[O-])c1	-	-	14µM	-	-	?
Cc1cccc[n+]1C1C(c2ccc([N+](=O)[O-])cc2)C(C#N)=C(C(=C=[N-])C#N)NC1(O)C1CC1 (stereo not drawn)	-	-	13µM	-	-	-
O=C(Cc1cccs1)N/N=C/C=C/c1ccco1	25µM	-	-	-	-	?
FC(F)(F)c1cc(Oc2ccc(Cl)cc2)nc(-c2ccccn2)n1	-	-	-	-	-	-
COc1cc(C2CC(=O)c3c(O)cc(O)cc3O2)ccc1O (stereo not drawn)	-	-	-	-	-	-
COc1ccc(-c2nc3c(c4c2C[C@H](c2ccccc2)OC4)CN(C(=O)N[C@@H](C)c2ccccc2)CC3)c(C)c1	-[12.4 µM]	-[14.2 µM]	-[11.4 µM]	-[12.4 µM]	-[11.5 µM]	.
O=C(NNC(=O)c1cccnc1SCc1cccc([N+](=O)[O-])c1)c1ccccn1	-	-	10µM	-	-	-
CC(c1ccccc1)C1OCC(C[N+]2(C)CCCCC2)O1 (stereo not drawn)	-	10µM	-	?	-	.
SMILES	BLM inh	RGS12 GoLoco inh	KDM4E inh	APE1 inh	RECQ1 helicase	L3MBTL1 block
COc1cc(Cl)c(C)cc1NC(=O)c1cc2ccc3cccnc3c2[nH]1	-	.	.	.	.	.
CCCCCn1ccc(=N)cc1	-	13µM	-	-	-	-
CCCCCC#CCC#CCC#CCC#CCCCC(=O)O	13µM!	-	16µM!	2µM!	1.1µM!	?
COc1cnc(-c2ccccn2)nc1Oc1ccccc1Cl	-	-	-	-	-	-
Cc1nc2ccccc2n2c(O)c(CC(=O)O)cc12	-	13µM	?	-	-	-
O=C(O)c1cccc(-c2ccc(/C=C3/SC(=Nc4ccccc4)N(Cc4cccnc4)C3=O)o2)c1	-	.	.	7.52µM	.	.
O=C1CCCC(O)=C1N=Nc1c(Cl)cc(C(F)(F)F)cc1Cl	-	-	25.1µM	?	12.6µM	-
C[N+]1(C)CCC(=C2c3ccccc3CC(=O)c3sccc32)CC1	-	14µM	-	-	-	?
Cc1nn(-c2ccc(N3CCOCC3)nn2)c(C)c1CCC(=O)NCc1ccc(OC(C)C)cc1	-	.	.	.	.	.
COc1ccc(C(=O)C2CCCN(C(=O)CCc3ccccn3)C2)c(C)c1 (stereo not drawn)	-	-	-	-	-	-
Cc1c(Cc2ccccc2)c(=O)oc2cc(O)ccc12	-	-	?	-	-	-
O=C1C2CC=C(Cl)CC2C(=O)N1CCN1CCOCC1 (stereo not drawn)	-	-	-	-	-	.
O=C(O)Cc1ccc(O)c(O)c1	-	-	25µM	?	-	.
CS(=O)(=O)C1=NSC2=NC(=O)/C(=C\c3cccn3-c3ccccc3Cl)C(=N)N21	-	-	-	-	25.1µM	-
CC[N+](CC)(CC)CCOc1ccc(/C=C\c2ccccc2)cc1	-	-	25.1µM	-	-	.
CSS(=O)(=O)c1cccc2cccnc12	-	-	2.51µM	-	-	-
Cc1oc(-c2ccccc2)nc1CNC(=O)NC1CCCCC1	-	.	.	.	.	.
COc1cccc2c1C(=O)c1c(O)c3c(c(O)c1C2=O)C[C@@](O)(C(=O)CO)C[C@@H]3OC1CC(N)C(O)C(C)O1 (stereo partly drawn)	-	-	.	.	.	.
Cc1ncc(N=Nc2ccccc2Cl)c(-c2ccccc2)n1	-	-	-	-	-	?
C/C(=N\Nc1nc2ccccc2[nH]1)c1ccc(Cl)s1	-	-	-	-	32µM	-
CCCc1cc(=O)oc2c(CN3CCCC3)c(O)ccc12	-	-	?	-	-	-
O=C(CNc1cccc2ccccc12)N/N=C/C=C/c1ccco1	-	-	-	-	-	?
CC(C)(C)OC(=O)N[C@@H](Cc1ccccc1)c1nnc(S(=O)(=O)Cc2ccccc2)o1	-	17.8µM	-	-	-	-
